15-hLO-2 inh = qHTS Assay for Inhibitors of 15-hLO-2 (15-human lipoxygenase 2) | purified 15hLO-2, xylenol orange hydroperoxide absorbance | Potency, µM (titrated, usually from 57.1 µM), for the others: at the top dose activity change, negative = inhibition, hits mostly inhibitors | 110,000 tested, 0.56% active | AID 881, 2007; note: nearly all actives have a fitted effect of over 60% in size
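Purified human 15hLO-2 (50 nM) preincubated 15 min with compound, then 45 uM arachidonic acid for 90 min at RT in 25 mM Hepes pH 7.5, 0.01% Triton X-100. Hydroperoxide detected by Fe-xylenol orange; 573/405 nm absorbance ratio.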
12-hLO inh = qHTS Assay for Inhibitors of 12-hLO (12-human lipoxygenase) | Polyunsaturated fatty acid lipoxygenase ALOX12 (Homo sapiens), P18054 | purified 12-hLO, xylenol orange hydroperoxide absorbance | Potency, µM (top dose mostly 57.1 µM), for inactives: at the top dose activity change, negative = inhibition, hits mostly inhibitors | 150,000 tested, 0.12% active; note: nearly all actives have a fitted effect of over 55% in size
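Lipoxygenase turnover measured by absorbance at 573 and 405 nm after Fe-XO development. Human 12hLO 150 nM, arachidonate 40 uM, pH 7.0 Hepes buffer with detergent; 15 min compound preincubation, 30 min reaction.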
Starred values were filed as active, the others as inactive; ? = inconclusive; . = no result given; [ ] = dose if it differs, or a comment. Only a selection was taken, and hits are over-represented in it overall. Calls come from the whole dose curve; as a rule, active = well fitted curve in the direction sought with a large enough effect; inconclusive = small, poorly fitted or top-dose-only effect, or another doubt; inactive = no such curve, though single readings can be large; an effect the other way counts as inactive or inconclusive. % is set by controls: 0 for no effect and ±100 for the full control effect; potency is the fitted concentration of half-maximal effect.

SMILES	15-hLO-2 inh	12-hLO inh
COc1ccc(/C=C2\SC(=NCc3ccccc3)NC2=O)cc1	.	-20%
CCOC(=O)c1c(-c2ccccc2)csc1NC(=O)C1CCCO1 (stereo not given)	-23%	-3%
COc1ccc(C2CC(=O)N3CN(c4ccc(C)c(Cl)c4)CSC3=C2C#N)cc1 (stereo not given)	16µM*	-27%
CC(=O)N1CCN(c2ccc(NCc3ccc4c(c3)OCO4)cc2)CC1	13µM*	?
CC[C@H](c1ccc(O)cc1)[C@@H](CC)c1ccc(O)cc1	10µM*	-20%[25.6 µM]
O=C(c1ccc2c(c1)OCO2)N1CCN(c2ccccc2)CC1	-9%	-4%
Ic1ccc2c(c1)N(c1ccccc1)c1cc(Nc3ccc4nc5ccc(I)cc5[n+](-c5ccccc5)c4c3)ccc1N2	-15%[11.4 µM]	0%[11.4 µM]
CC(=NC1CCCCC1)C1=C(O)c2ccccc2C1=O	16µM*	-10%
CC1=C(CCC(=O)O)c2cc3nc(cc4[nH]c(cc5[nH]c(cc1n2)c(C)c5C(C)O)c(C)c4C(C)O)C(C)=C3CCC(=O)O (stereo not given)	-20%	-6%
O=C(O)/C=C\C(=O)Nc1ccc2c(c1)-c1ccccc1C2	-13%[11.4 µM]	-2%[11.4 µM]
O=C(Nc1nc(-c2cc3ccccc3oc2=O)cs1)c1ccc(Br)o1	?	20µM*
CSCC[C@H](NC(=O)c1ccc(Cl)c(S(=O)(=O)N2CCCC2)c1)c1nc2ccccc2[nH]1	4%	18µM*
C#CC[N+](C)(C)CCCCCCCCCC	.	-1%
COc1ccccc1N1CCN(S(=O)(=O)c2ccc3c4c(cccc24)C(=O)N3C)CC1	7%[2.29 µM]	1%
Cn1c(=Nc2ccccc2)sc2ccccc21	14%	3%
CSC(=NC1CCCCC1)NS(=O)(=O)c1ccccc1	1%	7%
CCn1c2ccccc2c2cc(NC(=O)c3ccc(Br)o3)ccc21	3.2µM*	-7%
CN1/C(=C\C(=S)NC(=O)c2cccc(Br)c2)C(C)(C)c2ccccc21	.	14µM*
CC(=O)N[C@H](Cc1ccc(O)cc1)C(=O)O	-3%[11.4 µM]	4%[11.4 µM]
CC1=CC(C#N)(C#N)C(C#N)(C#N)C(c2ccccc2)N1 (stereo not given)	-3%	-7%
C[C@@]12C[C@H](O)[C@@H]3[C@H](CCC4=CC(=O)CC[C@]43C)[C@H]1CC[C@@H]2c1csc(N)n1	-3%[11.4 µM]	3%[11.4 µM]
O=C(O)c1c(Cl)c(Cl)c(Cl)c(Cl)c1-c1c2cc(I)c(=O)c(I)c-2oc2c(I)c(O)c(I)cc12	7.9µM*	?
Cc1cc(C)nc(SCc2nc3nc(C)cc(C)n3c2Br)n1	4%	-8%
O=C(/C=C/c1ccccc1)NC(=S)Nc1ccc(N2CCOCC2)c(Cl)c1	-12%	-10%
O=C(NCCN1CCOCC1)c1ccc(-n2c(=O)c(=O)[nH]c3ccccc32)cc1	.	0%
SMILES	15-hLO-2 inh	12-hLO inh
CCCCc1cc2c(cn1)=C(OC(=O)c1ccco1)C(C)(OC(=O)CC)C(=O)C=2 (stereo not given)	.	-2%[11.4 µM]
CN1CCN(C(=O)c2ccc(-n3c(=O)c(=O)[nH]c4ccccc43)cc2)CC1	.	-1%
N#C/C(=C/c1ccc(N2CCCCC2)o1)c1cccc(F)c1	10µM*	-25%
CCOC(=O)C1=C(c2ccccc2)NC(=S)NC1c1cccc([N+](=O)[O-])c1 (stereo not given)	.	-17%
CN(C)C1CCN(C(=O)c2ccc(-n3c(=O)c(=O)[nH]c4ccccc43)cc2)C1 (stereo not given)	.	-2%
C[C@H]1Cc2c(COc3ccccc3)nc3c(c2CO1)CN(C(=O)C1CC1)CC3	.	1%[11.4 µM]
CCOc1cc(/C=C2\SC(=S)N(Nc3ccccc3)C2=O)ccc1O	13µM*	?
C[C@H](NC(=O)/C(C#N)=C/c1ccc(O)c(O)c1)c1ccccc1	?	20µM*
COc1ccc2c3c([nH]c2c1)[C@H]1C[C@@H]2[C@@H](C[C@@H](O)[C@H](OC)[C@H]2C(=O)O)CN1CC3	-7%[11.4 µM]	-2%[11.4 µM]
CN=C1N[C@H](c2ccccc2)N(c2ccccc2)S1	25µM*	?
O=C1NC2(CCCCC2)NN1c1ccccc1	?	4µM*
Cc1[nH]c2ccccc2c1-c1cc(-c2cc(-c3c(C)[nH]c4ccccc34)nc(N)n2)nc(N)n1	-4%[11.4 µM]	2%[11.4 µM]
O=C1CCC[C@@H]2CC(NCc3ccc(Cl)c(Cl)c3)C[C@@H]3CCN1[C@H]23 (stereo not given in full)	27%[0.0915 µM]	-4%[0.00818 µM]

High-throughput results as filed in PubChem.
